# PubChem BioAssay (Tox21)
# “And” between values parts separate entries of the source, which are not always exact repeats. Equal values may be shown once. Unmarked numbers belong to inactive results. Entries that show only a call come without a potency. The source made the active and inactive calls. Unless noted, the call rests on the fitted dose curve; in most records, active means well fitted curve in the direction sought with a large enough effect in the repeat runs; inconclusive means weak or mixed curves; inactive means no such curve, though single readings can be large; an effect the other way counts as inactive or inconclusive.
# Key:
# [1] = test system: thyroid hormone receptor (rat, GH3 cells); assay: qHTS assay to identify small molecule agonists of the thyroid receptor (TR) signaling pathway (AID 743066; calls by dose curve); details: GH3.TRE-Luc cells, TR agonist luciferase, 24 h; series mostly up to 83.9 µM
# [2] = qHTS assay to identify small molecule antagonists of the estrogen receptor alpha (ER-alpha) signaling pathway - cell viability counter screen (AID 743074; calls by dose curve;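 further: HEK293 cells carrying ER-alpha-UAS-bla reporter stimulated with 17beta-estradiol; nearly all actives have a fitted effect of over 45% in size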; further: potency means the concentration at half of the fitted maximal effect); details: ERalpha-bla HEK293 viability, CellTiter-Glo luminescence, 18 h; series mostly up to 69.4 µM
# [3] = qHTS assay to identify small molecule antagonists of the estrogen receptor alpha (ER-alpha) signaling pathway using the BG1 cell line - cell viability counter screen (AID 743081); details: BG1Luc4E2 viability, CellTiter-Fluor, 22 h; series mostly up to 70.3 µM;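 further: compound given together with 17beta-estradiol as the ER stimulus; nearly all actives have a fitted effect of over 45% in size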
# [4] = target: Aromatase (Homo sapiens) (UniProt P11511); assay: qHTS assay to identify aromatase inhibitors (AID 743083); details: MCF-7 aro ERE, testosterone-driven ERE luciferase, 24 h; series mostly up to 70.3 µM; further: nearly all actives have a fitted effect of over 55% in size; further: potency means the concentration at half of the fitted maximal effect
# Aromatase (Homo sapiens), sequence (P11511 whole entry, looked up): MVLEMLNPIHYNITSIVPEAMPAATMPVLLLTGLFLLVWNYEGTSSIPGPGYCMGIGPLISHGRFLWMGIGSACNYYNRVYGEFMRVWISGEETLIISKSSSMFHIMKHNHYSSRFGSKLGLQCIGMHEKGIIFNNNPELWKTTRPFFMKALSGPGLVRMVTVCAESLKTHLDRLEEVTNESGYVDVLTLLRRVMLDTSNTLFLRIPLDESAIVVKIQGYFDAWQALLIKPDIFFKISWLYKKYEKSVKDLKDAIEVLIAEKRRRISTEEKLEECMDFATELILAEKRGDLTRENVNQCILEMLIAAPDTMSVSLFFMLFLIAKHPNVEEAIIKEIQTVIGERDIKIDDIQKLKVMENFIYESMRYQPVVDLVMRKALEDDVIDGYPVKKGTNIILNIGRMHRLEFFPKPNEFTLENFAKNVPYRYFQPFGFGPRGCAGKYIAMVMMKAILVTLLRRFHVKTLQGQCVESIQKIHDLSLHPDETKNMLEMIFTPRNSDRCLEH
# [5] = qHTS assay to identify aromatase inhibitors - cell viability counter screen (AID 743084); details: MCF-7 aro ERE viability, CellTiter-Fluor, 24 h; series mostly up to 70.3 µM;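 further: cells stimulated with testosterone during compound exposure; nearly all actives have a fitted effect of over 55% in size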; further: potency means the concentration at half of the fitted maximal effect
# [6] = target: Aryl hydrocarbon receptor (Homo sapiens) (UniProt P35869); assay: qHTS assay to identify small molecule that activate the aryl hydrocarbon receptor (AhR) signaling pathway (AID 743085); details: HepG2 AhR-luc (HG2L7.5c1), luciferase, 24 h; series mostly up to 70.3 µM; further: nearly all actives have a fitted effect of over 15% in size; further: potency means the concentration at half of the fitted maximal effect;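 on activation: HG2L7.5c1 human HepG2 liver cells with stably integrated DRE-driven firefly reporter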
# Aryl hydrocarbon receptor (Homo sapiens), sequence (P35869 whole entry, looked up): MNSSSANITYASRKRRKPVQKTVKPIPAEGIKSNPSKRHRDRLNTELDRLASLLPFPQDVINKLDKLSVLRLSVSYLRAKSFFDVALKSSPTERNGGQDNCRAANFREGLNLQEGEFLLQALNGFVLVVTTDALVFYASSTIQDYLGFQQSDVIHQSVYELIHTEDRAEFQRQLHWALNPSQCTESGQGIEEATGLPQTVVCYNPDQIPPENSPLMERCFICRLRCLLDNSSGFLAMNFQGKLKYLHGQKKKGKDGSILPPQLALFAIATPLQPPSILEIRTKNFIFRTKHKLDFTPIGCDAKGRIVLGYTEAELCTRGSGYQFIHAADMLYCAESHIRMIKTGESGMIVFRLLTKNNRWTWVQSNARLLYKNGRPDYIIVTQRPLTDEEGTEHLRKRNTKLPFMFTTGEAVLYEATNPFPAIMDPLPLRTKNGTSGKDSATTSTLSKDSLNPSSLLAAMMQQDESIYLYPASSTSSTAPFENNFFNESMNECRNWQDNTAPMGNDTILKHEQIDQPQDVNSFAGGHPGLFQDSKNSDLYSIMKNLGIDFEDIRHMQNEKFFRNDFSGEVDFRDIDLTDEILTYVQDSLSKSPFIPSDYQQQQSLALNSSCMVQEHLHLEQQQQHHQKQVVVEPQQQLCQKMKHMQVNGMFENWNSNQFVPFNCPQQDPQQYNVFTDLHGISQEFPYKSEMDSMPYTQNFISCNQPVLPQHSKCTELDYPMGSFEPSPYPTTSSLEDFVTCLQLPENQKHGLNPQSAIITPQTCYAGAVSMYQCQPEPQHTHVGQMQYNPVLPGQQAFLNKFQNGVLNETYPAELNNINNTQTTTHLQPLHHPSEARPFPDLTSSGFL
# Procedure, shortened: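 A multiplexed format paired cell viability (CellTiter-Fluor fluorescence) with AhR-dependent luciferase output (ONE-Glo luminescence) in the same wells of HepG2 DRE-luc cells after 24 h compound exposure at 37C.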
# [7] = qHTS assay to identify small molecule that activate the aryl hydrocarbon receptor (AhR) signaling pathway - cell viability counter screen (AID 743086); details: HepG2-AhR-luc viability, CellTiter-Fluor, 24 h; series mostly up to 70.3 µM; further: nearly all actives have a fitted effect of over 45% in size; further: potency means the concentration at half of the fitted maximal effect
# Procedure, shortened: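 Cytotoxicity counter screen: CellTiter-Fluor signal (30 min, 37 C) in 4000 HepG2 cells/well carrying the DRE-luciferase reporter, following 24 h compound exposure at 37 C.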
# [8] = qHTS assay to identify small molecule antagonists of the peroxisome proliferator-activated receptor gamma (PPARg) signaling pathway - cell viability counter screen (AID 743194); details: PPARg-bla HEK293H viability, CellTiter-Glo luminescence, 17 h, co-treated with 50 nM rosiglitazone; series mostly up to 62.6 µM; further: nearly all actives have a fitted effect of over 55% in size; further: potency means the concentration at half of the fitted maximal effect
# Procedure, shortened: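 Viability was measured as CellTiter-Glo luminescence in GeneBLAzer PPARg UAS-bla HEK293H cells. These cells had been exposed 17 h at 37 C to compounds together with rosiglitazone at 50 nM final, with the beta-lactamase readout taken in the same wells.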
# [9] = qHTS assay for small molecule activators of the heat shock response signaling pathway - cell viability counter screen (AID 743209); details: HSE-bla HeLa viability, CellTiter-Glo luminescence, 5 h; series mostly up to 62.6 µM; further: nearly all actives have a fitted effect of over 50% in size; further: potency means the concentration at half of the fitted maximal effect
# Procedure, shortened: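 HSE-bla HeLa; 1500 cells/well; overnight 37 C, 5% CO2; compound 5 h 37 C; LiveBLAzer B/G substrate 2.5 h RT; CellTiter-Glo 30 min RT; luminescence.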
# [10] = qHTS assay to identify small molecule agonists of the peroxisome proliferator-activated receptor delta (PPARd) signaling pathway - cell viability counter screen (AID 743211); details: PPARd-bla HEK293H viability, CellTiter-Glo luminescence, 17 h; series mostly up to 62.6 µM; further: nearly all actives have a fitted effect of over 55% in size; further: potency means the concentration at half of the fitted maximal effect
# Procedure, shortened: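 Tox21 library compounds, delivered in DMSO, were incubated 17 h with PPARd-bla HEK293H cells; cytotoxicity was taken from CellTiter-Glo luminescence read 30 min after reagent addition.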
# [11] = target: Estrogen receptor (Homo sapiens) (UniProt P03372); assay: qHTS assay to identify small molecule agonists of the estrogen receptor alpha (ER-alpha) signaling pathway (AID 743075; calls by dose curve;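 further: HEK293 GripTite cells with ER-alpha and UAS-driven beta-lactamase reporter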); details: HEK293 ER-alpha-UAS-bla, beta-lactamase FRET ratio, 18 h; series mostly up to 70.1 µM
# Estrogen receptor (Homo sapiens), sequence (P03372 whole entry, looked up): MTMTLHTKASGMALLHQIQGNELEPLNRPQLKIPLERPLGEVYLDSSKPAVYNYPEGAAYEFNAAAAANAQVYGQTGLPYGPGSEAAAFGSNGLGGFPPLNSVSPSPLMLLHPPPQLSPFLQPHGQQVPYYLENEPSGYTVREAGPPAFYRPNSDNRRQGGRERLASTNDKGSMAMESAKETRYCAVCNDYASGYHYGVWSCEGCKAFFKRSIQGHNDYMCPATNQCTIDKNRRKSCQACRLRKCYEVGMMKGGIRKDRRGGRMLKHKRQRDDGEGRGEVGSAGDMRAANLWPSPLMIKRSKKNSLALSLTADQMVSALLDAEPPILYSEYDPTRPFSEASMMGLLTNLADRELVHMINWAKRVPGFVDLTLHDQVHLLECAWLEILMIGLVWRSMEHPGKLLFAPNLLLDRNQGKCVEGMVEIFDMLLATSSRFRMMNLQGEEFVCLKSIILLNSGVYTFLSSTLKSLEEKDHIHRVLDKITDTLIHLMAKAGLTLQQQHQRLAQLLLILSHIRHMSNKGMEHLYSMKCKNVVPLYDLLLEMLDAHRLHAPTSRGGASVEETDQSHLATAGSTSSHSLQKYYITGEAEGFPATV
# [12] = qHTS assay to identify small molecule antagonists of the estrogen receptor alpha (ER-alpha) signaling pathway using the BG1 cell line (AID 743080; calls by dose curve;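 further: BG1 cells stimulated with 17beta-estradiol alongside compound; nearly all actives have a fitted effect of over 25% in size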; further: potency means the concentration at half of the fitted maximal effect); details: BG1Luc4E2 ERE-luciferase antagonist mode, luminescence; activity change, negative = inhibition: at 70.3 µM (top of the series)
# Procedure, shortened: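 Readout is ONE-Glo luminescence, taken 30 min at room temperature after reagent addition, preceded by a CellTiter-Fluor viability read; BG1-Luc-4E2 cells had received compound and 17beta-estradiol for 21.5 h at 37 C.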
# [13] = target: Peroxisome proliferator-activated receptor gamma (Homo sapiens) (UniProt P37231); assay: qHTS assay to identify small molecule antagonists of the peroxisome proliferator-activated receptor gamma (PPARg) signaling pathway (AID 743191; calls by dose curve; further: nearly all actives have a fitted effect of over 30% in size; further: potency means the concentration at half of the fitted maximal effect); details: HEK293H PPARg-UAS-bla, beta-lactamase ratio, antagonist, 17 h; series mostly up to 62.6 µM
# Peroxisome proliferator-activated receptor gamma (Homo sapiens), sequence (P37231 whole entry, looked up): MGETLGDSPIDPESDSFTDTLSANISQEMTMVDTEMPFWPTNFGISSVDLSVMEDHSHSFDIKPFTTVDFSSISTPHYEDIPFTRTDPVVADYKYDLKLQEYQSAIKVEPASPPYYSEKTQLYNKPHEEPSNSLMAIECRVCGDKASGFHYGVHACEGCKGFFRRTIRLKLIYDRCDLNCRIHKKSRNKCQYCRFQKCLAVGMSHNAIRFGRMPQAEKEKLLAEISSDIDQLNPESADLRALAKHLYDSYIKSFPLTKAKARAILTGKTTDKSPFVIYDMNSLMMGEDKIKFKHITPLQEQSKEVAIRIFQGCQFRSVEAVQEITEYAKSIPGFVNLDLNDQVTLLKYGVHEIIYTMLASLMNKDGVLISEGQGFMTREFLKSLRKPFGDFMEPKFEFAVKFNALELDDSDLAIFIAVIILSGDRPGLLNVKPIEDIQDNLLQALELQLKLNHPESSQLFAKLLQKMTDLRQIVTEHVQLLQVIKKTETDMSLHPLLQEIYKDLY
# Procedure, shortened: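 Beta-lactamase reporter under UAS control in HEK293H PPARg-bla cells; compound treatment 17 h at 37C. Read-out: fluorescence intensity after 1 h room-temperature incubation with LiveBLAzer B/G FRET substrate.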
# [14] = qHTS assay for small molecule agonists of the antioxidant response element (ARE) signaling pathway - cell viability counter screen (AID 743203; calls by dose curve; further: nearly all actives have a fitted effect of over 55% in size; further: potency means the concentration at half of the fitted maximal effect); details: ARE-bla HepG2 viability, CellTiter-Glo luminescence, 16 h; series mostly up to 73.3 µM
# Procedure, shortened: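 Luminescence read-out (CellTiter-Glo, 30 min at room temperature) measured cell viability in the same wells as the ARE beta-lactamase reporter. HepG2 ARE-bla cells were treated with compounds for 16 hrs at 37C/5% CO2.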
# [15] = target: Peroxisome proliferator-activated receptor delta (Homo sapiens) (UniProt Q03181); assay: qHTS assay to identify small molecule agonists of the peroxisome proliferator-activated receptor delta (PPARd) signaling pathway (AID 743212; calls by dose curve;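 further: HEK293H cells with PPARd UAS beta-lactamase reporter GeneBLAzer system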); details: HEK293H PPARd-UAS-bla, beta-lactamase FRET ratio, 17 h; series mostly up to 62.6 µM
# Peroxisome proliferator-activated receptor delta (Homo sapiens), sequence (Q03181 whole entry, looked up): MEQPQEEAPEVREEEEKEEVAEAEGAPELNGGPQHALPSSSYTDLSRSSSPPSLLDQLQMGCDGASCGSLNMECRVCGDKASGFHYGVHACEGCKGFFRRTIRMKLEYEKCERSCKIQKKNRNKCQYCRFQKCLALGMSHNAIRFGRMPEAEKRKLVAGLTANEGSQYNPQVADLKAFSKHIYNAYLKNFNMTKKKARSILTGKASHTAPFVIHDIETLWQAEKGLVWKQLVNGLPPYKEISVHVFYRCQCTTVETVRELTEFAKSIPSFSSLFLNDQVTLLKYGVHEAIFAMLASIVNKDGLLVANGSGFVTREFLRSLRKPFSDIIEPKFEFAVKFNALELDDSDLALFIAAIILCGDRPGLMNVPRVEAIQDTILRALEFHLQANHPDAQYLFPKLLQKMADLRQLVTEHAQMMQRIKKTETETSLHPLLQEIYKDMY
# Procedure, shortened: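 Beta-lactamase reporter readout: a ratiometric FRET signal from the LiveBLAzer substrate after 2 h at room temperature. Compound exposure at 37 °C in PPARδ-bla HEK293H cells driven by an upstream activator sequence.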
# [16] = target: Peroxisome proliferator-activated receptor gamma (Homo sapiens) (UniProt P37231); assay: qHTS assay to identify small molecule agonists of the peroxisome proliferator-activated receptor gamma (PPARg) signaling pathway (AID 743094; active means well fitted activation curve with a large enough effect in the signal ratio in the repeat runs, not every such curve was filed as active; inconclusive means weak or mixed curves, or effect the other way; inactive means no such curve, though single readings can be large or run the other way; the % refers to the signal ratio); details: HEK293H PPARg-UAS-bla, beta-lactamase FRET ratio, 17 h; series mostly up to 57 µM
# Procedure, shortened: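 HEK293H PPARg-bla cells, 5 h settle at 37C/5% CO2; compound (DMSO) 17 h, 37C; B/G FRET substrate 1 h RT; fluorescence intensity read-out. qHTS format.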
# [17] = qHTS assay for small molecule agonists of the antioxidant response element (ARE) signaling pathway (AID 743202; active means well fitted activation curve with a large enough effect in the signal ratio in the repeat runs, not every such curve was filed as active; inconclusive means weak or mixed curves, or effect the other way; inactive means no such curve, though single readings can be large or run the other way; the % refers to the signal ratio; further: potency means the concentration at half of the fitted maximal effect); details: HepG2 ARE-bla reporter, beta-lactamase FRET, 16 h; series mostly up to 73.3 µM
# Procedure, shortened: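 After 16 hours of compound treatment at 37 C, HepG2 cells with a stably integrated ARE-driven beta-lactamase reporter were loaded 2 hours at room temperature with LiveBLAzer B/G FRET substrate and fluorescence intensity measured.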
# [18] = qHTS assay for small molecule activators of the heat shock response signaling pathway (AID 743210; active means well fitted activation curve with a large enough effect in the signal ratio in the repeat runs, with a control signal flat, not every such curve was filed as active; inconclusive means weak or mixed curves; the % refers to the signal ratio); details: HeLa HSE-bla reporter, beta-lactamase ratio, 5 h; series mostly up to 62.6 µM
# Procedure, shortened: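 Compound exposure lasted 5 h at 37 C in HeLa cells carrying a heat-shock-element-driven beta-lactamase reporter. Read-out: fluorescence intensity after 2.5 h room-temperature loading with LiveBLAzer B/G FRET substrate.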
# [19] = target: Estrogen receptor (Homo sapiens) (UniProt P03372); assay: qHTS assay to identify small molecule antagonists of the estrogen receptor alpha (ER-alpha) signaling pathway (AID 743069; active means well fitted curve in the direction sought with a large enough effect in the signal ratio in the repeat runs, not every such curve was filed as active; inconclusive means weak or mixed curves, or effect the other way; inactive means no such curve, though single readings can be large or run the other way; the % refers to the signal ratio; further: potency means the concentration at half of the fitted maximal effect); details: HEK293 ER-alpha-UAS-bla, beta-lactamase ratio, antagonist mode; series mostly up to 69.4 µM
# Procedure, shortened: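 Antagonist mode: compounds in DMSO were co-added with 17beta-estradiol to ER-alpha-bla HEK293 cells (2% charcoal-stripped serum) and left 18 h at 37C. Reporter inhibition was measured as FRET fluorescence after 2 h LiveBLAzer substrate at room temperature.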
# [20] = target: Estrogen receptor (Homo sapiens) (UniProt P03372); assay: qHTS assay to identify small molecule agonists of the estrogen receptor alpha (ER-alpha) signaling pathway using the BG1 cell line (AID 743079); details: BG1Luc4E2 cells, ERE-luciferase agonist, 22 h; activation: at 70.3 µM (top of the series); further: nearly all actives have a fitted effect of over 20% in size
SMILES,Potency [1],Potency [2],Potency [3],Potency [4],Potency [5],Potency [6],Potency [7],Potency [8],Potency [9],Potency [10],Potency [11],Potency [12],Potency [13],Potency [14],outcome [15],Potency [16],Potency [17],Potency [18],Potency [19],Potency [20]
CC(=O)Nc1ccc(O)cc1,inactive,inactive,inactive,inactive,inactive,inactive,inactive,inactive,inactive,inactive,,,,,,,,,,
Clc1ccccc1CN1CCc2sccc2C1,inactive,inactive,inactive,inactive,inactive,inactive,inactive,inactive,inactive,,,,,,,,,,,
CN(C)c1ccc(N=Nc2ccccc2C(=O)O)cc1,inactive,,,54.5 µM (active),24.3 µM (active),54.5 µM (active),,,,,inactive,inactive,inactive,61.1 µM (active),inactive,,,,,
C=CC(=O)OCCOCC(CC)(COCCOC(=O)C=C)COCCOC(=O)C=C,inactive,inactive,,10.1 µM (active),2.84 µM (active),inactive,71.4 µM (active),,,51 µM (active),,,,inactive,,,,,,
CCCCCCCCCCCC(=O)N(CC)CC,inactive,inactive,inactive,inactive,inactive,inactive,inactive,inactive,inactive,inactive,,,,inactive,inactive,inactive,inactive,inactive,,
SCCCCCCCCS,inactive,inactive,inactive,inactive,inactive,inactive,inactive,inactive,,inactive,,,,43.3 µM (active),inactive,inactive,,,,
O=C1C=CC(=O)N1c1ccccc1,inactive,,,10.9 µM (active),9.69 µM (active),inactive,61.1 µM (active),13.8 µM (active),21.9 µM (active),15.5 µM (active),,,,12.2 µM (active),,,,,,
CNC(=O)c1cc(Oc2ccc(NC(=O)Nc3ccc(Cl)c(C(F)(F)F)c3)cc2)ccn1,,21.3 µM (active),,11.9 µM (active),23.7 µM (active),inactive,18.8 µM (active),18.8 µM (active),inactive,15 µM (active),inactive,,10.6 µM (active),,inactive,,,,6.01 µM [inconclusive] (active),
NC(=O)C(=O)N/N=C/c1ccc([N+](=O)[O-])o1,,inactive,inactive,,,,inactive,inactive,,inactive,inactive,,,inactive,inactive,inactive,29.8 µM (active),,inactive,inactive
O=C1NCCN1CCN1CCC(c2cn(-c3ccc(F)cc3)c3ccc(Cl)cc23)CC1,,15.1 µM (active) and 9.52 µM (active),inactive,,29.8 µM (active),inactive,23.7 µM (active),29.8 µM (active),,23.7 µM (active),inactive,29.8 µM (active),,26.6 µM (active),,inactive,,,,
CCOC(=O)COc1ccc(C)cc1,,inactive,inactive,inactive,inactive,inactive,inactive,inactive,,inactive,inactive,inactive,,inactive,,inactive,,,inactive,inactive
C=C1C(C)(C)[C@@]2(Cl)C(Cl)[C@]1(Cl)C(Cl)(Cl)C2(Cl)Cl (stereo partly drawn),inactive,,inactive,60 µM (active),,inactive,inactive,,,38.2 µM (active),,,,,,inactive,7.56 µM (active),,,
CCCCCCCCCCOCC(O)CN (stereo not drawn),,inactive,inactive,33.5 µM (active),,,inactive,,,26.6 µM (active),,inactive,inactive,,,,,,inactive,inactive
CC(C)OC(=O)c1cc(C(=O)OC(C)C)cc([N+](=O)[O-])c1,inactive,,,,inactive,,inactive,,inactive,,,,,inactive,,,,,,
